PubChem BioAssay AID1159580 (chemical genetic matrix, 2015)
Several values for one entry are separate records, joined by “and”; a condition that tells them apart may be missing. Equal values may be shown once. Among all 5,500 compounds or so, about 2,000 (36%) were called active. About 18% were inconclusive and are not listed. Cut-off read from the data, not from the text of the source: active = normalized growth mostly below about 0.91 (no sharp cut-off); inconclusive = no clear call, values can overlap the other calls; inactive = mostly above about 0.92. Some of the results follow.

Assay: chemical genetic growth profiling, strain panel (AID 1159580);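 note: tested at 20 µM; growth read once vehicle control cultures reached saturation at 30 °C; 1 = growth at the plate median or of vehicle wells; lower values mean less growth of the strain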
Details: S. cerevisiae deletion strains, growth OD

Measured: normalized growth

O=C(Nc1ccc([N+](=O)[O-])cc1Cl)c1cc(Cl)ccc1O
active: locus YAL021C, strain ccr4, active compounds read low 0.798 | locus YBL061C, strain skt5, active compounds read low 0.818 | locus YBR009C, strain hhf1, active compounds read low 0.896 | locus YBR023C, strain chs3, active compounds read low 0.757 | locus YBR231C, strain swc5, active compounds read low 0.69 | locus YBR279W, strain paf1, active compounds read low 0.748 | locus YCL016C, strain dcc1, active compounds read low 0.458 | locus YCL029C, strain bik1, active compounds read low 1.15 [resistant] | locus YDL005C, strain med2, active compounds read low 1.09 [resistant] | locus YDL035C, strain GPR1, active compounds read low 0.856 | locus YDL040C, strain nat1, active compounds read low 0.681 | locus YDR101C, strain arx1, active compounds read low 1.22 [resistant] | locus YDR137W, strain rgp1, active compounds read low 0.18 | locus YDR150W, strain NUM1, active compounds read low 0.878 | locus YDR159W, strain sac3, active compounds read low 0.785 | locus YDR162C, strain NBP2, active compounds read low 0.832 | locus YDR195W, strain ref2 1.24 [resistant] | locus YER002W, strain NOP16, active compounds read low 0.884 | locus YER015W, strain faa2, active compounds read low 0.901 | locus YER016W, strain bim1, active compounds read low 0.772 | locus YER111C, strain swi4, active compounds read low 1.16 [resistant] | locus YGL167C, strain pmr1, active compounds read low 0.606 | locus YGL240W, strain doc1, active compounds read low 0.6 | locus YHR013C, strain ard1, active compounds read low 0.627 | locus YHR079C, strain IRE1 (second series), active compounds read low 1.14 [resistant] | locus YIL073C, strain SPO22, active compounds read low 1.59 [resistant] | locus YIR030C, strain dcg1, active compounds read low 1.14 [resistant] | locus YJL095W, strain BCK1 (second series), active compounds read low 0.91 | locus YJL166W, strain qcr8, active compounds read low 0.758
inactive: locus YAL026C, strain drs2, active compounds read low 0.931 | locus YAL030W, strain snc1, active compounds read low 0.937 | locus YAL040C, strain CLN3, active compounds read low 0.969 | locus YBR021W, strain FUR4, active compounds read low 0.898 | locus YBR171W, strain sec66, active compounds read low 1.01 | locus YBR229C, strain ROT2, active compounds read low 0.991 | locus YCL011C, strain gbp2, active compounds read low 0.944 | locus YCL061C, strain MRC1 (second series), active compounds read low 0.999 | locus YCL069W, strain vba3, active compounds read low 0.959 | locus YCR088W, strain abp1, active compounds read low 0.97 | locus YDL074C, strain BRE1, active compounds read low 0.895 | locus YDL101C, strain DUN1, active compounds read low 0.983 | locus YDL185W, strain tfp1, active compounds read low 1.01 | locus YDL192W, strain arf1, active compounds read low 1.01 | locus YDR001C, strain nth1, active compounds read low 0.989 | locus YDR069C, strain doa4, active compounds read low 1.03 | locus YDR297W, strain sur2, active compounds read low 0.938 | locus YDR318W, strain mcm21, active compounds read low 1.03 | locus YDR334W, strain swr1, active compounds read low 0.981 | locus YDR335W, strain msn5, active compounds read low 0.997 | locus YDR363W, strain ESC2, active compounds read low 0.95 | locus YDR388W, active compounds read low 0.989 | locus YDR392W, strain spt3, active compounds read low 0.828 | locus YDR502C, strain sam2, active compounds read low 1.02 | locus YEL003W, strain gim4, active compounds read low 1.07 | locus YEL037C, strain rad23, active compounds read low 1.01 | locus YEL061C, strain CIN8 (second series), active compounds read low 1 | locus YEL061C, strain CIN8, active compounds read low 0.965 | locus YER110C, active compounds read low 0.934 | locus YER155C, strain BEM2 (second series), active compounds read low 0.985 | locus YER155C, strain BEM2, active compounds read low 0.99 | locus YER167W, strain BCK2, active compounds read low 0.929 | locus YFR010W, strain ubp6, active compounds read low 0.959 | locus YGL078C, strain dbp3, active compounds read low 1.01 | locus YGL086W, strain mad1, active compounds read low 0.954 | locus YGL173C, strain kem1, active compounds read low 0.994 | locus YGL227W, strain vid30, active compounds read low 0.997 | locus YGL248W, strain PDE1, active compounds read low 0.932 | locus YGL253W, strain hxk2, active compounds read low 0.933 | locus YGR078C, strain PAC10, active compounds read low 0.948 | locus YGR135W, strain pre9, active compounds read low 1.03 | locus YGR252W, strain gcn5, active compounds read low 1.01 | locus YHR027C, strain rpn1, active compounds read low 0.944 | locus YHR030C, strain SLT2, active compounds read low 0.922 and 0.995 | locus YHR079C, strain IRE1, active compounds read low 0.981 | locus YHR094C, strain hxt1, active compounds read low 1.05 | locus YHR129C, strain ARP1, active compounds read low 0.944 | locus YHR142W, strain chs7, active compounds read low 0.967 | locus YHR200W, strain rpn10, active compounds read low 1 | locus YIL066C, strain RNR3, active compounds read low 0.9 | locus YIL125W, strain kgd1, active compounds read low 1 | locus YJL092W, strain hpr5, active compounds read low 0.965 | locus YJL095W, strain BCK1, active compounds read low 0.91 and 1 | locus YJL115W, strain asf1, active compounds read low 1.05 | locus YJL129C, strain trk1, active compounds read low 1.13 | locus YJL134W, strain LCB3, active compounds read low 0.978 | locus YJL154C, strain vps35, active compounds read low 0.979 | locus YJL164C, strain tpk1, active compounds read low 0.952 | locus YJL168C, strain set2, active compounds read low 0.996 | locus YJL187C, strain SWE1 (second series), active compounds read low 0.903 | locus YJR043C, strain POL32, active compounds read low 0.929 | locus YJR066W, strain TOR1, active compounds read low 0.904
